Reference: PubChem BioAssay (Tox21)
Records with an inconclusive call do not appear. The source made the active and inactive calls. Unless noted, the call rests on the fitted dose curve.

Legend:
[1] = qHTS assay to identify small molecule antagonists of the estrogen receptor beta (ER-beta) signaling pathway - cell viability counter screen (AID 1259382; active means well fitted curve in the direction sought with a large enough effect in the repeat runs; an effect the other way counts as inactive or inconclusive; further: series mostly up to about 92 µM; nearly all actives have a fitted effect of over 55% in size)
How it was run: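 Agonist-stimulated (1nM E2) ER-beta-UAS-bla HEK293T cells are incubated with library compounds for 16 hr at 37C. Cell viability is then assessed in the reporter-assay wells by adding CellTiter-Glo and reading luminescence after 30 min.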

[2] = target: Estrogen receptor (Homo sapiens) (UniProt P03372); experiment: qHTS assay to identify small molecule agonists of the estrogen receptor alpha (ER-alpha) signaling pathway in the presence of an antagonist (AID 1259383); further: top concentration of the series differs between compounds; nearly all actives have a fitted effect of over 15% in size
Sequence of Estrogen receptor (Homo sapiens) (P03372 whole entry, looked up): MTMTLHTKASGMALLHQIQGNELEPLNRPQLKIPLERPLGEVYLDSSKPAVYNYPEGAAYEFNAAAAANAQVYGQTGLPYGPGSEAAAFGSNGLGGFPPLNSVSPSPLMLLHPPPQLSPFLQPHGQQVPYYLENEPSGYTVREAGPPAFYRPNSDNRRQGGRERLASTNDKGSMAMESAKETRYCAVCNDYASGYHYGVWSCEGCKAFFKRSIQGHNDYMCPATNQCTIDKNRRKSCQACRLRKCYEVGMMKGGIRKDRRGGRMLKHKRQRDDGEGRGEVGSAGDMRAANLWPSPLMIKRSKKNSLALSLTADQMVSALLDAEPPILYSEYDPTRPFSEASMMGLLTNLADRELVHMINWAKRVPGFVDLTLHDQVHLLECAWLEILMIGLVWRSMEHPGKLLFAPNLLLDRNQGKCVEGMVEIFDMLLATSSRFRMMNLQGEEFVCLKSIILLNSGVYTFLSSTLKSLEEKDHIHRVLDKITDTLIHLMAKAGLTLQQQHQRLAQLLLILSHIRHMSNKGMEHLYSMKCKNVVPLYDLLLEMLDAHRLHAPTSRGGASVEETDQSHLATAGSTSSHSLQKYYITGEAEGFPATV
How it was run: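 Using VM7Luc4E2 cells seeded 24hr before treatment, antagonist ICI-182,780 (10.0nM final) was added, followed by compounds at 15 concentrations. Plates incubated 22hr; ONE-Glo luminescence quantified reporter activity.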

[3] = qHTS assay to identify small molecule agonists or antagonists of the thyroid stimulating hormone receptor (TSHR) signaling pathway - wild type cell line counter screen (AID 1259384)
How it was run: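 Wild-type HEK293 cells were plated 18 h at 37 C/5% CO2, pin-dosed with compound plus Ro20-1724 medium, held 30 min at room temperature, then given cAMP-d2 and anti-cAMP-cryptate; fluorescence was read after 1 h. Fifteen concentrations, triplicate.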

[4] = target: Thyrotropin receptor (Homo sapiens) (UniProt P16473); experiment: qHTS assay to identify small molecule antagonists of the thyroid stimulating hormone receptor (TSHR) signaling pathway (AID 1259385); further: nearly all actives have a fitted effect of over 20% in size
Sequence of Thyrotropin receptor (Homo sapiens) (P16473 whole entry, looked up): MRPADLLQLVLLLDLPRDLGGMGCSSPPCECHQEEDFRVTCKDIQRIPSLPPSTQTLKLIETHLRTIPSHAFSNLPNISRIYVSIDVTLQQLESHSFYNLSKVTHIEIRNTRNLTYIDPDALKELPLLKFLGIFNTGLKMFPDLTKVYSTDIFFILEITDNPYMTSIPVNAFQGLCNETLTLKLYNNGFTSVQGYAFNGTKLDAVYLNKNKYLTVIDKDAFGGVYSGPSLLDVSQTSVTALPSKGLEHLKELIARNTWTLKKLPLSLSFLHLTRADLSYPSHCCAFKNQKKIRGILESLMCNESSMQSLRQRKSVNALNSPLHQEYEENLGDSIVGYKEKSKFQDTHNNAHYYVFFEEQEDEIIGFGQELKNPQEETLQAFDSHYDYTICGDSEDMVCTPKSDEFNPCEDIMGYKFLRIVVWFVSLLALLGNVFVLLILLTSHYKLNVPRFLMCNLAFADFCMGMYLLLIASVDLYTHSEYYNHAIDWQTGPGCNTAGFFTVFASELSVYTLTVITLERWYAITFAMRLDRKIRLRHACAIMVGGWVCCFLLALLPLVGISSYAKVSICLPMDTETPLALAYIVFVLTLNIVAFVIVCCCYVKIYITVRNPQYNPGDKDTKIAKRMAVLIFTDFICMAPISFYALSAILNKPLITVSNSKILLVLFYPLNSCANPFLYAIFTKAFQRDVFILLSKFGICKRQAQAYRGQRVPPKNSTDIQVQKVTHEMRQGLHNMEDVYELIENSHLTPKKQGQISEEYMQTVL
How it was run: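 TSHR-HEK293 cells were plated and held 18 h at 37C/5% CO2, then given compound plus Ro20-1724 and stimulated with TSH at 1.5 ng/mL final. After 30 min at room temperature, cAMP was detected with cAMP-d2/anti-cAMP-cryptate (1 h) by fluorescence.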

[5] = qHTS assay to identify small molecule agonists of the estrogen receptor alpha (ER-alpha) signaling pathway in the presence of an antagonist - cell viability counter screen (AID 1259386; active means well fitted curve in the direction sought with a large enough effect in the repeat runs; an effect the other way counts as inactive or inconclusive;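 further: series mostly up to about 92 µM; cells exposed to compounds for 22 h at 37 °C before the viability read; nearly all actives have a fitted effect of over 30% in size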)
How it was run: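 ICI-182,780 at 10.0nM final accompanies the compound titration (15 concentrations, 22hr, 37C) on VM7Luc4E2 cells. The CellTiter-Fluor fluorescence readout runs in the same wells as the luciferase assay.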

[6] = target: Progesterone receptor (Homo sapiens) (UniProt P06401); experiment: qHTS assay to identify small molecule agonists of the progesterone receptor (PR) signaling pathway (AID 1346784); further: nearly all actives have a fitted effect of over 30% in size; further: potency means the concentration at half of the fitted maximal effect
Sequence of Progesterone receptor (Homo sapiens) (P06401 whole entry, looked up): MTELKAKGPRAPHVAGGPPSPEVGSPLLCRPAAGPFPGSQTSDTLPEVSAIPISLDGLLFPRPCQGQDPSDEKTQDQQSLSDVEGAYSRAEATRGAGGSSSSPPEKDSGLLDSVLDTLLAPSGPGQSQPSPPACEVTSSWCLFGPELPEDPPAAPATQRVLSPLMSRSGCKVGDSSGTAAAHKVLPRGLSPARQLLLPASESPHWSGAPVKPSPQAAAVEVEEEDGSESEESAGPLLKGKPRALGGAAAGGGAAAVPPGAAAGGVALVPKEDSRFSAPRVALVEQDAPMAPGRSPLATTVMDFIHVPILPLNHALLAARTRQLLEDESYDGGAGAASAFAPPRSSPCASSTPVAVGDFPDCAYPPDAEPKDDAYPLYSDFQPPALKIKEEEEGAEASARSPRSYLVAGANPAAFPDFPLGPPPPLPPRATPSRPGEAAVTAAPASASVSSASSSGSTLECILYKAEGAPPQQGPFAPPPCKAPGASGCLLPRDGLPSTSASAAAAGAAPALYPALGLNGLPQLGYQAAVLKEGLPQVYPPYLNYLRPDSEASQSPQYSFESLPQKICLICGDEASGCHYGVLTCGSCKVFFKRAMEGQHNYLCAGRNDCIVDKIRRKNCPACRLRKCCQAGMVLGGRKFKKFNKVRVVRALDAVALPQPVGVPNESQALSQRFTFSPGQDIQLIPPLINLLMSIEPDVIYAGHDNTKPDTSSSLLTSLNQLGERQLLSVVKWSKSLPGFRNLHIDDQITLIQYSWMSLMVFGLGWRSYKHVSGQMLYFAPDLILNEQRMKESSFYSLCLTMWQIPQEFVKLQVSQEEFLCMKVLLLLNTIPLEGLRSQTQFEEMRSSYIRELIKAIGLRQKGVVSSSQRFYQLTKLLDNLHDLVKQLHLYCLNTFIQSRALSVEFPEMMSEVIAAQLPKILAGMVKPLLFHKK
How it was run: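 PR-UAS-bla HEK 293T cells (beta-lactamase reporter under UAS) in 2% charcoal-stripped FBS, dosed with 23 nL compound after 6 hr, incubated 16hr at 37C. LiveBLAzer B/G FRET substrate added, fluorescence read after 2 hours.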

[7] = target: Progesterone receptor (Homo sapiens) (UniProt P06401); experiment: qHTS assay to identify small molecule antagonists of the progesterone receptor (PR) signaling pathway (AID 1346795; active means well fitted inhibition curve with a large enough effect in the signal ratio in the repeat runs, not every such curve was filed as active; the % refers to the signal ratio)
How it was run: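 PR-UAS-bla HEK293T cells with beta-lactamase reporter under UAS control, in 2% charcoal-stripped FBS, treated with compounds plus 1 nM promegestone (R5020, final) for 16 hr at 37C. Read-out: FRET beta-lactamase substrate fluorescence after 2 hr at room temperature.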

[8] = qHTS assay to identify small molecule antagonists of the progesterone receptor (PR) signaling pathway - cell viability counter screen (AID 1346798; active means well fitted curve in the direction sought with a large enough effect in the repeat runs; an effect the other way counts as inactive or inconclusive; further: series mostly up to about 92 µM; nearly all actives have a fitted effect of over 50% in size)
How it was run: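 PR-UAS-bla HEK293T cells, 3,000/well in 2% charcoal-stripped FBS medium, dosed with compounds plus R5020 agonist and incubated 16 h at 37C. Viability then measured in the same wells by CellTiter-Glo luminescence after 30 min at RT.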

[9] = qHTS assay to identify small molecule agonists of the progesterone receptor (PR) signaling pathway - cell viability counter screen (AID 1346799); further: nearly all actives have a fitted effect of over 45% in size
How it was run: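 Counter screen in the PR-UAS-bla HEK293T wells (2% charcoal-stripped FBS, 16 h compound exposure at 37 C) after the bla read. CellTiter-Glo added, 30 min at room temperature, luminescence read as cell viability.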

[10] = qHTS assay to identify small molecule antagonists of the TGF-beta/Smad signaling pathway - cell viability counter screen (AID 1346824; active means well fitted curve in the direction sought with a large enough effect in the repeat runs; an effect the other way counts as inactive or inconclusive; further: nearly all actives have a fitted effect of over 50% in size)
How it was run: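 SBE-bla HEK 293T cells were plated overnight at 37 C, then given compounds in DMSO plus TGF-beta1 (added as 0.25 ng/mL solution) for 5 hr. After the bla read, CellTiter-Glo was added to the same wells and luminescence read after 30 min at room temperature.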

Measured: Potency

NC(=O)C1(N2CCCCC2)CCN(CCCC(=O)c2ccc(F)cc2)CC1
inactive: [1] | [2] | [3] | [4] | [5] | [6] | [7] | [8] | [9] | [10]

CN[C@@H]1[C@H](O)[C@H](NC)[C@H]2O[C@@]3(O)C(=O)C[C@@H](C)O[C@H]3O[C@@H]2[C@H]1O
inactive: [1] | [2] | [3] | [4] | [5] | [6] | [7] | [8] | [9] | [10]

CCCCCCCCCCCCOC(C)=O
inactive: [1] | [2] | [3] | [4] | [5] | [6] | [7] | [8] | [9] | [10]

CCCCCC(=O)OCC
inactive: [1] | [2] | [3] | [4] | [5] | [6] | [7] | [8] | [9] | [10]

CC(C)(c1ccc(Oc2ccc3c(c2)C(=O)OC3=O)cc1)c1ccc(Oc2ccc3c(c2)C(=O)OC3=O)cc1
inactive: [1] | [2] | [3] | [4] | [5] | [6] | [7] | [8] | [9] | [10]

Nc1cc(C(=O)O)ccc1Cl
inactive: [1] | [2] | [3] | [4] | [5] | [6] | [7] | [8] | [9] | [10]

CC(=O)OC[C@H]1O[C@@H](OC(C)=O)[C@H](OC(C)=O)[C@@H]1OC(C)=O
inactive: [1] | [2] | [3] | [4] | [5] | [6] | [7] | [8] | [9] | [10]

CC(=O)OC(C)c1ccccc1 (configuration not stated)
inactive: [1] | [2] | [3] | [4] | [5] | [6] | [7] | [8] | [9] | [10]

CCCCCCCCCCCCCCCCCCN(C)C
inactive: [1] | [2] | [3] | [4] | [5] | [6] | [7] | [8] | [9] | [10]

O=C(O)c1ccc(OCCN2CCCCC2)cc1
inactive: [1] | [2] | [3] | [4] | [5] | [6] | [7] | [8] | [9] | [10]

CC1CCC(C(C)(C)S)C(=O)C1 (configuration not stated)
inactive: [1] | [2] | [3] | [4] | [5] | [6] | [7] | [8] | [9] | [10]

CC1=CC[C@H](CC=O)C1(C)C
inactive: [1] | [2] | [3] | [4] | [5] | [6] | [7] | [8] | [9] | [10]

COc1ccc(/C=N/NC(=O)c2ccncc2)cc1OC
inactive: [1] | [2] | [3] | [4] | [5] | [6] | [7] | [8] | [9] | [10]

CC(=O)c1ccc(OCC(=O)N2CCCCC2)cc1
inactive: [1] | [2] | [3] | [4] | [5] | [6] | [7] | [8] | [9] | [10]

CCN(Cc1cccc(S(=O)(=O)O)c1)c1ccccc1
inactive: [1] | [2] | [3] | [4] | [6] | [7] | [8] | [9] | [10]

CCCCCCCCCCCCCC(=O)OC
inactive: [1] | [2] | [3] | [5] | [6] | [7] | [8] | [9] | [10]

CC(C)CCCCCCOC(=O)C1CCCCC1C(=O)OCCCCCCC(C)C (configuration not stated)
inactive: [1] | [2] | [3] | [4] | [5] | [6] | [7] | [8] | [9] | [10]

CC(=O)OC(C(=O)c1ccccc1)c1ccccc1 (configuration not stated)
inactive: [1] | [2] | [3] | [4] | [5] | [6] | [7] | [8] | [9] | [10]

O=C(O)CCNC(=O)c1ccccc1
inactive: [1] | [2] | [3] | [4] | [6] | [7] | [8] | [9]

O=C1CC[C@H](C(=O)N2CCCCC2)N1
inactive: [1] | [2] | [3] | [4] | [5] | [8] | [10]

O=S(=O)(O)CCO
inactive: [1] | [2] | [3] | [4] | [5] | [7] | [8] | [9] | [10]
active: [6] 49.2 µM

CC(=O)c1ccc2c(c1)CCCC2
inactive: [1] | [2] | [3] | [4] | [5] | [6] | [7] | [8] | [9] | [10]

CC(C)(CO)[C@@H](O)C(=O)NCCCO
inactive: [1] | [2] | [3] | [4] | [5] | [6] | [7] | [8] | [10]
